Source: PubChem BioAssay
Compounds with a hit are over-represented: about 2.8% of the library has one in this group of screens.
B2AR arrestin ag – qHTS assay of beta-arrestin-biased ligands of beta2-adrenergic receptor: NCGC Sytravon Library Screen | Beta-2 adrenergic receptor (Homo sapiens), P07550 | HTLA Tango cells, beta-arrestin recruitment, luciferase luminescence, 18 h | Potency, µM (doses to about 46.1 µM), hits mostly activators | 44,000 tested, under 10 active | AID 1347077, 2019;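 also: potency is read from the fitted curve at half-maximal effect; 0% = DMSO and full agonism = EC100 isoproterenol or metaproterenol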
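Receptor–beta-arrestin recruitment read by tTA-responsive luciferase: compound titrations (up to 46 µM) incubated 18 h with Tango cells, then luminescent substrate 15 min at room temperature. Concentration-response fits classified by r2, efficacy and activity.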
DRV1 agonist – qHTS for Agonists of Human Resolvin D1 Receptor DRV1; Probable G-protein coupled receptor 32 (Homo sapiens), O75388; 48,000 tested, 2.5% active; activation, % at 76.9 µM; CHO-K1 GPR32 beta-arrestin PathHunter luminescence, 90 min; zero percent set by DMSO-only wells;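 active = activation of at least 60% and not above a set upper limit, about 1 call in 100 departs from these limits; inconclusive = activation of 40% to 60%, or above that upper limit; inactive = activation under 40%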; also: 0% is about no effect
Target sequence (O75388 whole entry, looked up): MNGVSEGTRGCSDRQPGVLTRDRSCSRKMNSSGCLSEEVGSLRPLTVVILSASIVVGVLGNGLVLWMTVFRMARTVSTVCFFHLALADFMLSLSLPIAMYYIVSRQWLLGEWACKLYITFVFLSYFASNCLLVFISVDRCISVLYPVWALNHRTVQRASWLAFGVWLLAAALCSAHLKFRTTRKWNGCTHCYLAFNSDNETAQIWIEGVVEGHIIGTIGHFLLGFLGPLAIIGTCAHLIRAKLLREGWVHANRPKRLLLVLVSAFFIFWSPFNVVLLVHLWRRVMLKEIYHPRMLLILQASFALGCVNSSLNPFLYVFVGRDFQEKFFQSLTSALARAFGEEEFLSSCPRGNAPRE
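Readings come from a cell-based beta-arrestin complementation format: CHO-K1 GPR32 stable cells (2,500/well) treated 90 min with compounds, then beta-Gal substrate added for 1 h before chemiluminescence imaging.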
FH mod – Identification of activators of human fumarate hydratase by quantitative high-throughput screening. Fumarate hydratase, mitochondrial (Homo sapiens), P07954. FH coupled MDH/diaphorase resazurin fluorescence, 15 min. Potency, µM (highest dose often 79.9 µM), without a hit: at the highest dose activity change, negative = inhibition, hits mostly inhibitors. 54,000 tested, 0.22% active. AID 1347055, 2019; also: potency is read from the fitted curve at half-maximal effect; % is scaled to controls: 0 for no effect and ±100 for the full control effect; the screen sought activators but most active calls are inhibition curves; nearly all actives have a fitted effect of over 45% in size
GALK inhibitor – qHTS Assay for Inhibitors of Human Galactokinase (GALK): NCGC Sytravon Library Screen; P51570; recombinant GALK, Kinase-Glo ATP luminescence, 1 h; Potency, µM (series often up to 57.5 µM), without a hit: top-dose activity, negative = inhibition, most hits filed as inhibitors; 44,000 tested, under 10 active; AID 1347072, 2019;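 also: plate controls were full GALK reaction for no effect and reaction lacking GALK for full effect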
Target sequence (P51570 whole entry, looked up): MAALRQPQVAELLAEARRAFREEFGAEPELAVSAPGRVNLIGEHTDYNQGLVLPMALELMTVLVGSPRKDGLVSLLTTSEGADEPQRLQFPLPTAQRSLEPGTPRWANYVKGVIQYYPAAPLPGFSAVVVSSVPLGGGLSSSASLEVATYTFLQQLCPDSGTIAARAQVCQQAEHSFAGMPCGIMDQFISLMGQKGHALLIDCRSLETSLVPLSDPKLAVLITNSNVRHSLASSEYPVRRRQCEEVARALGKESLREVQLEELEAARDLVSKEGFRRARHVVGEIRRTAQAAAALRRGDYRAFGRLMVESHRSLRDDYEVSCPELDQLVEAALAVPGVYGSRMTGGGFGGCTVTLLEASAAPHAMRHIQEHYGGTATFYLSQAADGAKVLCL
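Reactions with and without enzyme served as controls. GALK at 5 nM phosphorylates 100 uM galactose using 35 uM ATP (HEPES pH 8.0, Mg2+) for 1 h at RT, with luminescence read 10 min after adding Kinase-Glo Plus.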
GALC G270D act – A Novel Cell-Based Assay to Identify Small Molecules for B -Galactocerebrosidase. P54803. 45,000 tested, 0.1% active. Potency, µM (top dose mostly 57.5 µM), usual class: activators. 145M-Twi-hGALC-G270D cells (Twitcher mouse brain line with human GALC G270D), HMU-beta-Gal fluorescence, 48 h. AID 1159614, 2016; also: potency is read from the fitted curve at half-maximal effect; 0% is about no effect; nearly all actives have a fitted effect of over 65% in size
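Brain-derived Twitcher mouse 145M-Twi cells stably expressing human GALC-G270D or wild-type GALC, treated live, then residual GALC activity read by fluorescence of HMU-b-Gal substrate (0.1 mM final) in citrate-phosphate buffer pH 5.2 with sodium taurocholate. Signal increase indicates enhancement.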
TSG101-PTAP inh – qHTS Validation Assay for Inhibitors of HIV-1 Budding by Blocking the Interaction of PTAP/TSG101: Sytravon Library Screen | Fluorescence polarization, FITC-PTAP peptide/Tsg101, 20 min | Potency, µM (doses to about 115 µM), usual class: inhibitors | 44,000 tested, under 10 active | AID 1347069, 2019; also: potency is read from the fitted curve at half-maximal effect; 0% is about no effect
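Read-out is FITC fluorescence polarization. Compounds were added to Tsg101 binding domain (10 uM final), then FITC-PTAP peptide (50 nM final), 20 min at r.t. Total S+P intensity flags fluorescent compounds.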
Starred values were filed as active, the others as inactive; ! = not active in a repeat; [ ] = another dose, or the depositor's remark. Unless noted, calls follow the shape of the dose curve; as a rule, active = well fitted curve in the direction sought with a large enough effect; inconclusive = small, poorly fitted or top-dose-only effect, or another doubt; inactive = no such curve, though single readings can be large; an effect the other way counts as inactive or inconclusive.

Results for O=C(Nc1cccc(-c2cn3cccnc3n2)c1)c1cc(Br)ccc1Cl ?
B2AR arrestin ag: inactive; DRV1 agonist: 82.8*; FH mod: -1.4%; GALK inhibitor: 0.5%; GALC G270D act: inactive; TSG101-PTAP inh: inactive

Results for CCc1ccc(NCc2cc3cc4c(cc3n(CC(=O)Nc3cccc(OC)c3)c2=O)OCO4)cc1 ?
B2AR arrestin ag: inactive; DRV1 agonist: -43.8; FH mod: -17.7%; GALK inhibitor: 0.5%; GALC G270D act: 28.2µM*; TSG101-PTAP inh: inactive

What do the screens show for `COc1ccc2[nH]cc(CCNC(=O)Nc3cccc(F)c3)c2c1`?
B2AR arrestin ag: inactive; DRV1 agonist: 93.2*; FH mod: -13.1%; GALK inhibitor: -0.6%; GALC G270D act: inactive; TSG101-PTAP inh: inactive

What do the screens show for `CC(C)(C)c1ccc(S(=O)(=O)c2cnc(SCC(=O)Nc3ccc(F)c(Cl)c3)[nH]c2=O)cc1`?
B2AR arrestin ag: inactive; DRV1 agonist: -13.2; FH mod: inconclusive; GALK inhibitor: 20µM*; GALC G270D act: inactive; TSG101-PTAP inh: inactive

Results for Cc1ccc(NC(=O)CSc2ncc(S(=O)(=O)c3ccc(C(C)C)cc3)c(=O)[nH]2)cc1C ?
B2AR arrestin ag: inactive; DRV1 agonist: inconclusive; FH mod: inconclusive; GALK inhibitor: inconclusive; GALC G270D act: inactive; TSG101-PTAP inh: inactive

Results for COc1ccc(NC(=O)c2sc3nc4c(cc3c2N)CCCCCC4)cc1 ?
B2AR arrestin ag: inactive; DRV1 agonist: 73.8*; FH mod: -26.5%; GALK inhibitor: 2.5%; GALC G270D act: inactive; TSG101-PTAP inh: inactive

How did Cc1ccc2occ(CC(=O)Nc3nnc(C(C)C)s3)c2c1 do in these assays?
B2AR arrestin ag: inactive; DRV1 agonist: -1.3; FH mod: -9.3%; GALK inhibitor: 8.8%; GALC G270D act: inactive; TSG101-PTAP inh: inactive

What do the screens show for `Cc1c(C(=O)Nc2ccc(Oc3ccnc4[nH]cc(-c5ccccc5)c34)c(F)c2)c(=O)n(-c2ccc(F)cc2)n1C`?
FH mod: -11.2%

How did Cc1cccc(N2CCN(C(=O)CCNS(=O)(=O)c3ccc4c(c3)CCN4C(=O)C3CC3)CC2)c1C do in these assays?
B2AR arrestin ag: inactive; DRV1 agonist: 43.7; FH mod: -5.9%; GALK inhibitor: 0.0%; GALC G270D act: inactive; TSG101-PTAP inh: inactive

How did Cc1c(Cl)cccc1NC(=O)CSc1ncc(S(=O)(=O)c2ccc(C(C)C)cc2)c(=O)[nH]1 do in these assays?
B2AR arrestin ag: inactive; DRV1 agonist: inconclusive; FH mod: inconclusive; GALK inhibitor: inconclusive; GALC G270D act: inactive; TSG101-PTAP inh: inactive

What do the screens show for `Cc1noc(C)c1S(=O)(=O)Nc1ccc(C(=O)Nc2ccc(C(C)C)cc2)cc1`?
B2AR arrestin ag: inactive; DRV1 agonist: 91.0*; FH mod: -13.2%; GALK inhibitor: -0.5%; GALC G270D act: inactive; TSG101-PTAP inh: inactive

What do the screens show for `CC(CN1c2ccccc2Sc2ccccc21)N(C)C` (centres undefined)?
DRV1 agonist: 107.7*!; FH mod: inconclusive; GALC G270D act: inactive

What do the screens show for `COc1cc2nc(SCC(=O)Nc3c(C)cc(C)cc3C)n3nc(CCn4c(C)nc5ccccc54)nc3c2cc1OC`?
B2AR arrestin ag: inactive; DRV1 agonist: 83.2*; FH mod: 0.7%; GALK inhibitor: 0.6%; GALC G270D act: inactive; TSG101-PTAP inh: inactive

What do the screens show for `Cc1ccc(Nc2c(-c3ccc(O)cc3)nc3cccc(C)n23)cc1`?
B2AR arrestin ag: inactive; DRV1 agonist: 116.9*; FH mod: -6.2%; GALK inhibitor: 2.5%; GALC G270D act: inactive; TSG101-PTAP inh: inactive

What do the screens show for `CCCCc1ccc(C(=O)Nc2cc(-c3ccc(Cl)cc3)nn2-c2ccc(Cl)cc2)cc1`?
FH mod: 0.3%

Results for O=C(NCCCN1CCN(c2ccccc2)CC1)c1cc2c(s1)-c1ccccc1OC2 ?
B2AR arrestin ag: inactive; DRV1 agonist: 0.1; FH mod: -19.9%; GALK inhibitor: -9.0%; GALC G270D act: inactive; TSG101-PTAP inh: inactive

What do the screens show for `COc1ccc(-c2ccc3c(N)c(C(=O)Nc4ccc(C)cc4C)sc3n2)cc1OC`?
B2AR arrestin ag: inactive; DRV1 agonist: 20.8; FH mod: -13.4%; GALK inhibitor: 2.7%; GALC G270D act: inactive; TSG101-PTAP inh: inactive

How did C#CC1(O)CC[C@H]2[C@@H]3CCC4=CCCC[C@@H]4[C@H]3CC[C@@]21C (some centres undefined) do in these assays?
DRV1 agonist: 105.4*; FH mod: -16.6%[53.3 µM]; GALC G270D act: inactive

Results for CCc1ccc(NCc2cc3cc4c(cc3n(CC(=O)Nc3ccc(OC)cc3)c2=O)OCO4)cc1 ?
B2AR arrestin ag: inactive; DRV1 agonist: -67.6; FH mod: -8.1%; GALK inhibitor: inconclusive; GALC G270D act: inactive; TSG101-PTAP inh: inactive

Results for COCCN1C(=O)c2[nH]nc(-c3cc(C)ccc3O)c2C1c1ccc(C(C)C)cc1 (centres undefined) ?
B2AR arrestin ag: inactive; DRV1 agonist: 25.2; FH mod: -26.7%; GALK inhibitor: -1.1%; GALC G270D act: inactive; TSG101-PTAP inh: inactive

What do the screens show for `COc1cc(C(CO)CO[C@@H]2O[C@H](CO)[C@@H](O)[C@H](O)[C@H]2O)ccc1O` (some centres undefined)?
FH mod: 3.5%[53.3 µM]

What do the screens show for `CC1=C2C(=O)C=C(CO)[C@@H]2[C@H]2OC(=O)[C@H](C)[C@@H]2[C@@H](O)C1`?
FH mod: 26.2%

What do the screens show for `O=C(CSc1ncc(S(=O)(=O)c2ccc(Cl)cc2)c(=O)[nH]1)Nc1cccc(C(F)(F)F)c1`?
B2AR arrestin ag: inactive; DRV1 agonist: 113.2*; FH mod: -26.9%; GALK inhibitor: 3.4%; GALC G270D act: inactive; TSG101-PTAP inh: inactive

Results for Cc1ccc2c(CNCCc3ccccc3)c(C(=O)O)n(Cc3ccccc3C)c2c1 ?
B2AR arrestin ag: inactive; DRV1 agonist: 65.5*; FH mod: -21.0%; GALK inhibitor: 0.3%; GALC G270D act: inactive; TSG101-PTAP inh: inactive

Results for COc1ccc(Cl)cc1[C@@]1(F)C(=O)Nc2cc(C(F)(F)F)ccc21 ?
FH mod: -15.9%

What do the screens show for `CCC(C)NC(=O)c1cc(Sc2cccc(Cl)c2)nc2ccccc12` (centres undefined)?
B2AR arrestin ag: inactive; DRV1 agonist: 20.3; FH mod: -15.7%; GALK inhibitor: -1.3%; GALC G270D act: inactive; TSG101-PTAP inh: inactive
